Inconclusive results are not listed. Calls of active or inactive are those of the source.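 Rule for the calls, unless noted: active = viability at or under a set limit in both replicates, limit being median viability minus 3 SD (cut at about 48% in these data, passing the limit was not always enough); inconclusive = at or under the limit in just one replicate; inactive = at or above the limit in both replicates.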

Assay [1] is described as follows: reducers of endogenous Her2 protein level, primary screen, SKBR3 breast tumor cells, AlphaScreen, ATP viability (AID 461;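 active = Her2 level under about 52% in both replicate screens, with viability over 70% of control, limit read from the data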;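 for Her2 level: lower value means less Her2 protein in the cells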;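 for viability: percent of carrier control wells set as 100% viability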). Conditions: 18-24 h, measured here: SKBR3 viability, ATP luminescence, at 10 µM.
Assay [2] deals with Receptor tyrosine-protein kinase erbB-2 (Homo sapiens) (UniProt P04626). Described as above. Conditions: 18-24 h, at 10 µM, stronger effect = lower value.
Chain of Receptor tyrosine-protein kinase erbB-2 (Homo sapiens) (P04626 whole entry, looked up): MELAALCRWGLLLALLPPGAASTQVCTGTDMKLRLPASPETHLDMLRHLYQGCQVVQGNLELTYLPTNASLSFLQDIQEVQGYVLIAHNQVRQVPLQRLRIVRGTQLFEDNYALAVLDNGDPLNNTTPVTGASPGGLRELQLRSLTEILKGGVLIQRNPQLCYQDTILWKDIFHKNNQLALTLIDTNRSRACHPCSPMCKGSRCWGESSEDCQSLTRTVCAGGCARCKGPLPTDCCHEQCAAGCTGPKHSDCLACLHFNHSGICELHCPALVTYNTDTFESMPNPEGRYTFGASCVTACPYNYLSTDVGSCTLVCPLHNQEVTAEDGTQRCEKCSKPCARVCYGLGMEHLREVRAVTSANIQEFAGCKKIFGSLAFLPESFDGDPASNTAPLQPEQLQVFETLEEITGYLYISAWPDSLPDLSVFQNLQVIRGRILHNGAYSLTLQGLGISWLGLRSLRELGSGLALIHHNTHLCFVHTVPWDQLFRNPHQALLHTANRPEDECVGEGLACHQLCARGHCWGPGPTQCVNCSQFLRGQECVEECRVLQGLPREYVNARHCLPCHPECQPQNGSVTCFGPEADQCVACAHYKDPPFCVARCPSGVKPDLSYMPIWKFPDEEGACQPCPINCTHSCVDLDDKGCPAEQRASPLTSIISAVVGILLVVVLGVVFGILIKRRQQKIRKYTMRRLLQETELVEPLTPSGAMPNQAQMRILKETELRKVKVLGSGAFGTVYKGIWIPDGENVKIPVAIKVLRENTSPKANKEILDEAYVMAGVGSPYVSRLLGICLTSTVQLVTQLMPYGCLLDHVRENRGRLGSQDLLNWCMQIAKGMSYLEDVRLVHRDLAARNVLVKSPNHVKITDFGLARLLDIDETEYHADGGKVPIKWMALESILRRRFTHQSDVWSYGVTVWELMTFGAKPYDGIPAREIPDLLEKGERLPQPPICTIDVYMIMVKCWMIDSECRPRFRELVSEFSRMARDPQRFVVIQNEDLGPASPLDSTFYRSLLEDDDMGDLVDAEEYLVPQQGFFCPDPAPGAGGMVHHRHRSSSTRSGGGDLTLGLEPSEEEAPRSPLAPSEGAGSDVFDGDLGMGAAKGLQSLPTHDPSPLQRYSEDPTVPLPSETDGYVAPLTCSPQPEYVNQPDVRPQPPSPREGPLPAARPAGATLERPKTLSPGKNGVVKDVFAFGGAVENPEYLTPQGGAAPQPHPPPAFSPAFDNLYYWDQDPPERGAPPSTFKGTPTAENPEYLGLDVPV
Assay [3] in a line: SK-BR-3 cell growth inhibitors, pilot screen, 24 h, human (AID 572;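 active = viability at or below 10% of carrier control in both of two separate runs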;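 note: compound exposure lasted between 18 and 24 h rather than exactly 24 h; 100% = carrier-treated control wells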). The conditions noted are these: SK-BR-3 viability, CellTiter-Glo luminescence, at 10 µM, stronger effect = lower value. (In general: ATP-based viability assays read luminescence as a measure of living cells.)
Assay [4] in a line: HUVEC growth inhibition – cell-based, human, primary screen (AID 575;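 active = viability at or below 30% in both replicate assays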;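 note: 100% = median of untreated cell wells with 0.1% DMSO on each plate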). The conditions noted are these: HUVEC proliferation, CellTiter-Glo luminescence, 72 h; at 10 µM; stronger effect = lower value.
Assay [5] can be described thus: growth inhibitors of H69AR lung tumor, primary screen, human, duplicate replicates (AID 580).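 Note: 100% = mean luminescence of untreated wells and 0% = no signal.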 The conditions noted are these: H69AR lung tumor cells viability, ATP luminescence, 72 h; at 10 µM; stronger effect = lower value.
Assay [6] is described as follows: reversal of MRP1-mediated doxorubicin resistance, pilot screen, H69AR cells, doxorubicin co-treatment (AID 601;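 active = viability loss from added drug above about 55%, and viability with drug at most 40%, in both replicates, limit read from the data, passing the limit was not always enough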). The conditions noted are these: CellTiter-Glo, 72 h, at 10 µM; for differential viability (reversal): stronger effect = higher value.
A short description of assay [7]: 384-well plate pilot, post-Golgi transport modulator project, inhibition of yeast transport mutant growth (AID 636; in the data active = inhibition above about 31%). Conditions: absorbance 615 nm, about 18 h, stronger effect = higher value.
The nature of assay [8]: growth suppression of yeast trafficking mutant, preliminary HTS, modulators of trafficking downstream of Golgi apparatus project, 1536-format plate, OD 615 nm (AID 637; in the data active = inhibition above about 30%). The conditions noted are these: yeast transport mutant growth, absorbance 615 nm, 18 h; stronger effect = higher value.
Assay [9] can be described thus: OD615 S. cerevisiae growth inhibition, permissive medium, pilot counter-assay, permissive growth control for S. cerevisiae lifespan shortening project (AID 705;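 active = growth inhibition above 25% in both replicates, a cutoff set 3 SD above the mean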). The conditions noted are these: OD615, 24 h, at 10 µM, stronger effect = higher value.
Assay [10] is described as follows: Restrictive medium S. cerevisiae growth inhibition, OD615, pilot screen of yeast lifespan reduction project, restrictive growth control (AID 706;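 active = growth inhibition above a set limit, 3 SD over mean compound inhibition, in both replicates, cut at about 43% in these data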;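 note: modified DeaD lifespan yeast strain shifted to restrictive glucose medium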). The conditions noted are these: OD615, 48 h, at 10 µM, stronger effect = higher value.
A short description of assay [11]: viability gain of MRP-1-high H69AR cells under doxorubicin, pilot screen, MRP-1 activator project, CellTiter-Glo, duplicate (AID 807;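 active = viability increase at or above a cutoff of the median across tested compounds plus 3 SD, cut at about 8.5% in these data, passing the limit was not always enough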;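 note: compound pretreatment 18-22 h then 72 h combined with doxorubicin; 0% = doxorubicin alone and 100% = vehicle without doxorubicin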). Conditions: H69AR viability with doxorubicin, CellTiter-Glo luminescence; at 10 µM; stronger effect = higher value.
Assay [12] can be described thus: growth suppression of beta-catenin knockout HCT116, pilot screen, human colon tumor cells (AID 823;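 active = cell viability at or below a set limit in both duplicate runs, the limit being the all-compound median minus 4 SD, cut at about 23% in these data, passing the limit was not always enough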;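 note: 0% = wells killed by 20 µM Hyamine and 100% = untreated DMSO cell wells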). The conditions noted are these: CellTiter-Glo, 60 h, at 10 µM, stronger effect = lower value.
Assay [13] in a line: growth suppression of PTEN-deleted HCT116, pilot screen, cell-based, HCT116 clonal line, CellTiter-Glo (AID 824;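 active = viability at or below 27.92% in each of two runs, the all-compound median minus 4 SD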;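 note: 0% = 20 µM Hyamine control and 100% = vehicle cell control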). Conditions: 60 h, at 10 µM, stronger effect = lower value.
Assay [14] can be described thus: inhibitors of the yeast RAM network, pilot screen, dse1pr::URA3 reporter, 5-FOA selection (AID 869;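 active = inhibition over a set limit, the all-compound mean plus 3 SD, in both replicate runs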;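 note: 0% = DMSO wells with no growth and 100% = 10 µM 1-NA-PP1 with full growth; RAM network block rescues cells from 5-FOA so hits raise OD615 growth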). Conditions: S. cerevisiae dse1pr::URA3 5-FOA growth, OD615, 2 d; at 10 µM; stronger effect = higher value; strain carries analog-sensitive mutant Cbk1 kinase.
Assay [15] in a line: RAM signaling pathway blockade in yeast – S. cerevisiae, Pdr1DBD-CYC8 efflux-inhibited sensitized strain, primary screen (AID 1298;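 active = RAM network inhibition above 8.4% in each of two replicates, 3 SD over the compound average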;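 note: 0% = DMSO untreated cells without growth and 100% = 10 µM 1-NA-PP1 full growth; higher means more yeast growth rescued from 5-FOA killing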). Conditions: S. cerevisiae cbk1-as DSE1-URA3 strain, 5-FOA growth OD615, 2 d; at 50 µM; stronger effect = higher value.
Setting [16] is: H69AR cells + 2 uM doxorubicin, measured here: viability with 2 uM doxorubicin, stronger effect = lower value.
Setting [17] is: H69AR cells, compound alone cytotoxicity.

In the case of `O=C(O)CC(NC(=O)c1ccccc1NC(=O)c1ccccc1)C(=O)O` (stereo not drawn), the viability – broadly, a read-out of living cells in per cent, often relative to untreated cells – in [1] was 86.5%; in [3], 86.5% (inactive); in assay [4] it was 93.5% (inactive); in assay [5], 97.2% (inactive); in assay [6] (setting [16]) it was 90.5%; in [6] (setting [17]) it was 97.2%. The viability in [12] was 108% (inactive); in [13], 96.5% (inactive). Further, the Her2 level in assay [2] was 154% (inactive). Further, in [6] (H69AR cells + 2 uM doxorubicin), the differential viability (reversal) is 6.64% (inactive). For the same compound, the inhibition – broadly, the drop in the measured response relative to a control, in per cent – in assay [7] is 3.97% (inactive); in assay [8] it was 35.3% (active); in [14] it was 0.785% (inactive). In addition, the growth inhibition was -0.82% (inactive) in assay [9] and -3.04% (inactive) in assay [10]. The viability increase in assay [11] is -0.74% (inactive). Besides, the RAM network inhibition in assay [15] is 0.47% (inactive).
As for `O=C(OCCN=C1NS(=O)(=O)c2ccccc21)C1CC(=O)N(c2ccc(Cl)cc2)C1` (stereo not drawn), the viability in [1] was 114%; in assay [3], 114% (inactive); in assay [4], 106% (inactive); in [5], 93.2% (inactive); in assay [6] (setting [16]), 87.4%; in assay [6] (setting [17]) it was 93.2%. Besides, the results for the viability in assay [12] and in assay [13] were 107% (inactive) and 101% (inactive), respectively. Further, the Her2 level in assay [2] is 99.5% (inactive). Moreover, the differential viability (reversal) in assay [6] (H69AR cells + 2 uM doxorubicin) was 5.78% (inactive). Further, the figures for the inhibition in assay [7], in [8] and in assay [14] were -3.25% (inactive), -1.67% (inactive) and 0.695% (inactive), respectively. Also, the growth inhibition in [9] is 6.61% (inactive); in [10] it was -8.43% (inactive). In addition, in [11], the viability increase was -0.51% (inactive). The RAM network inhibition in [15] was -0.53% (inactive).
As to `O=C(CC1(O)C(=O)Nc2ccccc21)c1ccc2c(c1)OCO2` (stereo not drawn), the viability in assay [1] was 104%; in assay [3], 104% (inactive); in assay [4] it was 87.5% (inactive); in [5] it was 76.3% (inactive); in [6] (setting [16]), 88.5%; in [6] (setting [17]), 76.3%. For the same compound, the viability in assay [12] was 97.2% (inactive); in assay [13], 96.5% (inactive). In addition, the Her2 level in [2] was 93.5% (inactive). The differential viability (reversal) in assay [6] (H69AR cells + 2 uM doxorubicin) was -12.3% (inactive). The figures for the inhibition in [7], in assay [8] and in [14] were 0.78% (inactive), -3% (inactive) and 2.9% (inactive), respectively. The growth inhibition in [9] is -7.81% (inactive); in [10] it was -21.3% (inactive). In assay [11], the viability increase was -2.13% (inactive). For the same compound, the RAM network inhibition in assay [15] is 4.82% (inactive).
As to `COc1ccc(NC(=O)CN(c2ccc(C(C)C)cc2)S(=O)(=O)c2c(C)noc2C)cc1OC`, the viability in [1] was 90.5%; in assay [3], 90.5% (inactive); in assay [4], 58.7% (inactive); in assay [5], 84.9% (inactive); in [6] (setting [16]), 91.3%; in [6] (setting [17]) it was 84.9%. Further, the viability in assay [12] was 94.5% (inactive); in assay [13], 90.8% (inactive). In addition, the Her2 level in [2] was 99% (inactive). In [6] (H69AR cells + 2 uM doxorubicin), the differential viability (reversal) was -6.37% (inactive). The inhibition in assay [7] was 1.41% (inactive); in [8], -2.17% (inactive); in assay [14], 3.67% (inactive). The growth inhibition is -14.5% (inactive) in assay [9] and -5.8% (inactive) in assay [10]. Besides, in assay [11], the viability increase is -3.99% (inactive). For the same compound, in assay [15], the RAM network inhibition was 3.37% (inactive).
On to `Cc1onc(-c2ccccc2Cl)c1C(=O)Nc1cnn(Cc2ccccc2)c1`, for which the viability in assay [1] was 88.5%; in assay [3], 88.5% (inactive); in assay [4], 73.6% (inactive); in assay [5], 81.5% (inactive); in assay [6] (setting [16]), 86.9%; in assay [6] (setting [17]), 81.5%. Besides, the viability in assay [12] is 83.2% (inactive); in assay [13] it was 73% (inactive). Moreover, the Her2 level in assay [2] is 98% (inactive). Also, the differential viability (reversal) in [6] (H69AR cells + 2 uM doxorubicin) was -5.4% (inactive). The inhibition in [7] is -5.73% (inactive); in assay [8], 0.33% (inactive); in assay [14], 1.07% (inactive). The growth inhibition in assay [9] was -12.3% (inactive); in assay [10], -9.34% (inactive). Besides, in assay [11], the viability increase was 1.54% (inactive). The RAM network inhibition in [15] was 2.37% (inactive).
As to `CCOC(=O)N1CCC(Nc2nc3ccccc3n3cnnc23)CC1`, the viability in assay [1] was 94%; in assay [3], 94% (inactive); in [4], 85.8% (inactive); in [5] it was 87.1% (inactive); in assay [6] (setting [16]), 81.9%; in assay [6] (setting [17]) it was 87.1%. Moreover, the results for the viability in [12] and in assay [13] were 102% (inactive) and 95.2% (inactive), respectively. The Her2 level in [2] was 89.5% (inactive). In addition, the differential viability (reversal) in assay [6] (H69AR cells + 2 uM doxorubicin) was 5.21% (inactive). In addition, the inhibition is -0.13% (inactive) in assay [7], 3.17% (inactive) in [8] and 1.23% (inactive) in assay [14]. Further, the growth inhibition in assay [9] was 0.55% (inactive); in assay [10], -10.8% (inactive). Besides, the viability increase in assay [11] was -4.12% (inactive). In addition, in [15], the RAM network inhibition was 4.35% (inactive).
In the case of `CC(=O)NCCc1nc2ccccc2[nH]1`, the viability in assay [1] was 94%; in [3] it was 94% (inactive); in assay [4], 91.9% (inactive); in assay [5], 93.7% (inactive); in assay [6] (setting [16]), 94.7%; in assay [6] (setting [17]), 93.7%. Also, the figures for the viability in assay [12] and in assay [13] were 107% (inactive) and 97% (inactive), respectively. The Her2 level in assay [2] is 104% (inactive). Besides, the differential viability (reversal) in assay [6] (H69AR cells + 2 uM doxorubicin) was -1% (inactive). The inhibition in [7] is -5.2% (inactive); in assay [8] it was -2.33% (inactive); in [14] it was -0.365% (inactive). Moreover, the growth inhibition was -3.03% (inactive) in [9] and 6.51% (inactive) in assay [10]. In addition, the viability increase in assay [11] was -0.62% (inactive). Moreover, in [15], the RAM network inhibition is 2.3% (inactive).
Turning to `CCOc1cccc(C(=O)N2CCCCC2c2cccnc2)c1` (stereo not drawn), the viability was 98.5% in assay [1]; 98.5% (inactive) in [3]; 101% (inactive) in [4]; 110% (inactive) in assay [5]; 99.6% in [6] (setting [16]); 110% in [6] (setting [17]). Further, the results for the viability in assay [12] and in [13] were 101% (inactive) and 95.2% (inactive), respectively. The Her2 level in assay [2] was 96.5% (inactive). Also, in assay [6] (H69AR cells + 2 uM doxorubicin), the differential viability (reversal) is 10.3% (inactive). Further, the inhibition was -0.93% (inactive) in [7], -1.13% (inactive) in [8] and 0.635% (inactive) in assay [14]. Also, the growth inhibition is -4.46% (inactive) in [9] and -2.66% (inactive) in [10]. Further, the viability increase in [11] is -1.99% (inactive). Moreover, the RAM network inhibition in assay [15] is 1.95% (inactive).
With `Cc1cc(C)nc(NC2=NCC(=O)N2c2ccccc2Br)n1`, the viability in assay [1] was 93%; in assay [3], 93% (inactive); in [4], 101% (inactive); in assay [5], 89.8% (inactive); in assay [6] (setting [16]), 100%; in [6] (setting [17]) it was 89.8%. Further, the viability in assay [12] is 95.4% (inactive); in assay [13], 100% (inactive). Also, the Her2 level in [2] is 93.5% (inactive). In [6] (H69AR cells + 2 uM doxorubicin), the differential viability (reversal) is -10.2% (inactive). The results for the inhibition in [7], in assay [8] and in [14] were -7.07% (inactive), -2.33% (inactive) and 2.06% (inactive), respectively. The growth inhibition in [9] is -2.53% (inactive); in [10], 4.3% (inactive). Also, in assay [11], the viability increase was -0.37% (inactive). For the same compound, the RAM network inhibition in assay [15] is 8.53% (inactive).
